The values below come from PubChem BioAssay AID504451 (NMMLSC, 2011).

The whole screen tested about 2,000 compounds, of which about 80 (4%) were called active. Only a sample is shown. Unmarked numbers belong to inactive results.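 The calls were made as follows: active = aptamer displacement above 40%, near three times the noise of non-fluorescent compounds, on plates passing quality checks; inactive = the rest.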

Chain of Beta-adrenergic receptor kinase 1 (Homo sapiens) (P25098 whole entry, looked up): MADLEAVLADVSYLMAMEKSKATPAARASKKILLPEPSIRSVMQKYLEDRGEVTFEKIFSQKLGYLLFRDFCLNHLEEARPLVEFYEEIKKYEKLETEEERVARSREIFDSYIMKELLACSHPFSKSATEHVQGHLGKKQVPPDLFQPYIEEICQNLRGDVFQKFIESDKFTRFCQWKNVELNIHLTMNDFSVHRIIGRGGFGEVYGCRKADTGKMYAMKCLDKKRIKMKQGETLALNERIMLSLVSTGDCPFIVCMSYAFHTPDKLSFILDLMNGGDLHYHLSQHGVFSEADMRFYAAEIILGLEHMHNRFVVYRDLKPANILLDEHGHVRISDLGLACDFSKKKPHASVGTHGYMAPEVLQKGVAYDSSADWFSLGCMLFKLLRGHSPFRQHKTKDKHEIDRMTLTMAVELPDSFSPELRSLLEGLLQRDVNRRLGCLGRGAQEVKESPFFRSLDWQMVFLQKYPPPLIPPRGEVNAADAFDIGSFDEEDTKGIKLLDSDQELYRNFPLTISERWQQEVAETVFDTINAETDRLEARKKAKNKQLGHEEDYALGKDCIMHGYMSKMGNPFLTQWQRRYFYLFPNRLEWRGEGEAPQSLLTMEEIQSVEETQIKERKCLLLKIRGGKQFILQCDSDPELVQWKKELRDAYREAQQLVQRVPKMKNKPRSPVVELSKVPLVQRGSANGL

This experiment has as its target Beta-adrenergic receptor kinase 1 (Homo sapiens) (UniProt P25098). The experiment can be described thus: GRK2 aptamer-displacing inhibitors, retest, confirmation, biochemical, cherry pick 1, bead flow cytometry (AID 504451).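 Also: negative values mostly reflect intrinsic compound fluorescence rather than true enhancement.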 The note with it: bead-bound GRK2, FAM-aptamer displacement, at 10 µM, active compounds read high. In general terms: In flow cytometry, cells or beads pass a laser one at a time.
As for `CN(Cc1ccccc1)C(=O)c1cccc(C(=O)N(C)Cc2ccccc2)c1`, the aptamer displacement was -0.51%.

With `O=C(CCNC(=O)c1ccccc1)NN=Cc1ccc(Br)o1`, the aptamer displacement was 8.12%.

As for `CN(CC(=O)Nc1ccc(N2CCOCC2)cc1)CC(=O)Nc1ccccc1[N+](=O)[O-]`, the aptamer displacement was -1.83%.

In the case of `O=C(Oc1ccc(Br)cc1)c1cccnc1`, the aptamer displacement is -1.31%.

For the molecule `Cc1ccc(S(=O)(=O)CCC(=O)Nc2nnc(CC(C)C)s2)cc1`, the aptamer displacement is 2.47%.

`Cn1c(=O)c2c(nc(N3CCOCC3)n2CCNC2=NCCC2)n(C)c1=O`: the aptamer displacement is 5.84%.

Consider `COc1ccc(Nc2cc(Sc3ccc(OC)cc3)ncn2)cc1`, for which the aptamer displacement is -1.93%.

Regarding `CC(NC(=O)C1CCCN(S(=O)(=O)c2ccc(-n3cnnn3)cc2)C1)c1ccc(F)cc1` (centres undefined), the aptamer displacement is 1.56%.

On to `CCC(=C/c1sc2ccc3ccccc3c2[n+]1C)/C=C1\Sc2ccc3ccccc3c2N1C`, for which the aptamer displacement was 101% (active).

For the molecule `Cc1ccccc1CN1CCN(CC(=O)NCc2ccccn2)C1=O`, the aptamer displacement was 0.03%.

Turning to `NC(=O)C1CCN(C(=O)c2ccc3c(=O)n(Cc4cccc(Br)c4)c(=S)[nH]c3c2)CC1`, the aptamer displacement was 2.04%.

Take `Cc1ccc(C(CNC(=O)Nc2cccc(C)c2)N2CCN(C)CC2)cc1` (centres undefined): the aptamer displacement is -1.91%.

Regarding `O=C(c1cnn(-c2ccc(Cl)cc2)c1)c1ccccc1O`, the aptamer displacement is 0.64%.

On to `C/C(=N\OCC(=O)O)c1ccc(Cl)cc1`, for which the aptamer displacement was -4.26%.

As for `COC(=O)c1ccc(C)c(NC(=O)C2CC(=O)N(C3CCCC(C)C3C)C2)c1` (centres undefined), the aptamer displacement was -1.41%.

Take `COc1ccc(Nc2nc(-c3cccnc3)nc3ccccc23)cn1`: the aptamer displacement was 4.02%.

For `O=C1C2N=NN(CC(=O)N3N=C(c4cccc5ccccc45)CC3c3ccccc3)C2C(=O)N1c1ccccc1` (centres undefined), the aptamer displacement is 0.13%.

Consider `Cc1ccc(N2C(=O)C3N=NN(CC(=O)N4N=C(c5cccc6ccccc56)CC4c4ccccc4)C3C2=O)cc1` (centres undefined), for which the aptamer displacement is -6.3%.

As to `CCN1C(=O)[C@H]2[C@@H](c3ccc(-c4ccc(OC)cc4)cc3)N[C@@](Cc3ccccc3)(C(=O)OC)[C@H]2C1=O`, the aptamer displacement was -7.18%.

Consider `COc1ccccc1NC(=O)CSc1nc2sc3c(c2c(=O)n1-c1ccccc1)CCN(C)C3`, for which the aptamer displacement was 1.27%.

As to `Cc1cc(/C=C2\SC(=O)N(C)C2=O)c(C)n1-c1cccc(C(=O)O)c1`, the aptamer displacement was 10.9%.

For `Cc1nn(Cc2ccc(F)cc2)c(C)c1NC(=O)c1noc2c1CCc1ccccc1-2`, the aptamer displacement was 12.1%.

Take `Cc1cccc(NC(=O)C2CCCN(C(=O)NCc3ccccc3)C2)c1C` (centres undefined): the aptamer displacement is -2.02%.

As for `COc1cccc(CN(C)CC(=O)Nc2sc3c(c2C#N)CCC3)c1`, the aptamer displacement was -0.98%.

`COc1ccc(C(=O)NCCNc2ccc([N+](=O)[O-])cn2)cc1`: the aptamer displacement is -0.48%.

As to `O=C(NC(=O)c1cc(OCC(F)(F)F)ccc1OCC(F)(F)F)Nc1ccccc1`, the aptamer displacement is 2.33%.

As to `CC(C)Cn1c(CN(Cc2ccccc2)Cc2ccccc2)nc2c1c(=O)n(C)c(=O)n2C`, the aptamer displacement was 0.47%.

`CC(=O)c1ccc(OCC(O)CN2CCN(S(=O)(=O)c3cccc(Br)c3)CC2)cc1` (centres undefined): the aptamer displacement is -3.98%.

With `COCCCNC(=O)CNC(=O)c1nn(-c2ccc(OC)cc2)c(=O)c2ccccc12`, the aptamer displacement was -4.54%.

Take `Cc1cc2cc(CNC(=O)c3cccs3)ccc2[nH]1`: the aptamer displacement was 11.7%.

As for `O=C(NCc1ccccc1Cl)c1ccc2c(=O)n(CC3CCCO3)c(=S)[nH]c2c1` (centres undefined), the aptamer displacement was -1.07%.

On to `O=C(NCc1ccccc1)c1cccc(NC(=O)C2CCCCC2)c1`, for which the aptamer displacement was 0.14%.

Regarding `COc1cc(C(=O)OCC(=O)N(CC(C)C)C2CCS(=O)(=O)C2)ccc1OCC(C)C` (centres undefined), the aptamer displacement is -1.87%.

For `CCOC(=O)C(C)n1cnc2scc(-c3ccc(C)c(C)c3)c2c1=O` (centres undefined), the aptamer displacement is 0.17%.

Consider `CCN1/C(=C/c2ccc3ccc(C)cc3[n+]2CC)Sc2ccccc21`, for which the aptamer displacement was 65.9% (active).

Consider `O=C(O)c1ccc2c(c1)C(=O)N(c1ccc(/C=C/C(=O)c3ccccc3)cc1)C2=O`, for which the aptamer displacement was 0.79%.

Regarding `COc1cc(C(=O)NCc2ccc3c(c2)cc(C)n3C)cc(OC)c1OC`, the aptamer displacement was 0.16%.

Turning to `Nc1ccc2nc3c(=O)[nH]c(=S)[nH]c3nc2c1`, the aptamer displacement was 33%.

With `CCOCCCNC(=O)C(NC(=O)CNC(=O)c1ccccc1)c1ccc(OC)cc1` (centres undefined), the aptamer displacement was -2.56%.

Consider `O=C(Nc1ccc(-c2nnc(-c3ccccc3)o2)cc1)c1ccc(Br)o1`, for which the aptamer displacement is 0.23%.

Take `O=C(NCC12CC3CC(C1)CC(CNC(=O)N1CCCC1)(C3)C2)N1CCCC1`: the aptamer displacement is -0.31%.

For `Cc1ccccc1-c1nnn(CC(=O)c2ccc(S(=O)(=O)N3CCCC3)cc2)n1`, the aptamer displacement is -1.24%.

Consider `COc1ccc(N2CCN(C(CNS(=O)(=O)c3ccc(C)cc3)c3ccccc3)CC2)cc1` (centres undefined), for which the aptamer displacement is -2.82%.

In the case of `C=C(C)C(=O)Nc1cccc(C2=NOC3(C2)C[C@H](C(N)=O)N(C(=O)C(c2ccccc2)c2ccccc2)C3)c1` (some centres undefined), the aptamer displacement was 80.5% (active).

On to `Cc1ccc(-c2nn(-c3ccccc3)cc2/C=C2\SC(=S)N(CCCCCC(=O)O)C2=O)o1`, for which the aptamer displacement is -4.86%.

For `Cc1csc(=O)n1CC(=O)OCC(=O)N(CC(C)C)c1c(N)n(Cc2ccccc2)c(=O)[nH]c1=O`, the aptamer displacement was -4.19%.

For `O=C(c1cc2cc(F)ccc2[nH]1)N1CCN(c2ccc(F)cc2)CC1`, the aptamer displacement is -3.05%.

Consider `O=C(NNc1ncnc2c1cnn2-c1ccccc1)c1ccco1`, for which the aptamer displacement is -5.21%.

With `Cc1nc(C(=O)NCc2ccccc2)sc1C1(C)CC(c2cccnc2)=NO1` (centres undefined), the aptamer displacement is -1.29%.

On to `O=C(CCS(=O)(=O)c1ccc(Br)cc1)NCCc1ccc(Cl)cc1`, for which the aptamer displacement is 28%.

As to `CCOC(=O)c1sc2nc(CSc3ccccc3)[nH]c(=O)c2c1C`, the aptamer displacement was -0.46%.

Consider `CCN1/C(=C\c2ccc3ccccc3[n+]2CC)Sc2cc(C)ccc21`, for which the aptamer displacement is 75.6% (active).

For `CSc1ccc(/C=C2\NC(=O)NC2=O)cc1`, the aptamer displacement is -11.5%.

With `COc1ccc(Cl)cc1NC(=O)CCS(=O)(=O)c1cc2c(cc1C)NC(=O)CO2`, the aptamer displacement was 1.91%.
